The target in assay [1] is Cytochrome P450 2D6 (Homo sapiens) (UniProt P10635). Nature of the assay: Cytochrome P450 Family 2 Subfamily D Member 6 (CYP2D6) small molecule antagonists: luciferase reporter qHTS assay (AID 1671196). Also: nearly all actives have a fitted effect of over 50% in size. Also: potency is read from the fitted curve at half-maximal effect. As to activity change, negative = inhibition: series mostly up to about 120 µM. A digest of the protocol:
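Test chemicals meet CYP2D6 plus proluciferin substrate (10 min, RT); NADPH regenerating solution then drives turnover for 1 h. Detection reagent halts the reaction; luminescence measured after 20 min.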

In assay [2] the target is Cytochrome P450 2C19 (Homo sapiens) (UniProt P33261). In words: Cytochrome P450 Family 2 Subfamily C Member 19 (CYP2C19) small molecule antagonists: luciferase reporter qHTS assay (AID 1671197). Also: nearly all actives have a fitted effect of over 65% in size. Also: potency is read from the fitted curve at half-maximal effect. As to activity change, negative = inhibition: series mostly up to about 120 µM. The procedure, abridged: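 Light output is proportional to CYP2C19 activity: proluciferin substrate is converted to luciferin, then detected by a luciferin detection reagent that also stops the 1 h, 37C NADPH-driven reaction. Ketoconazole serves as positive control.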

The target in assay [3] is Cytochrome P450 1A2 (Homo sapiens) (UniProt P05177). In words: Cytochrome P450 Family 1 Subfamily A Member 2 (CYP1A2) small molecule antagonists: luciferase reporter qHTS assay (AID 1671199). Also: nearly all actives have a fitted effect of over 50% in size. Also: potency is read from the fitted curve at half-maximal effect. As to activity change, negative = inhibition: series mostly up to about 120 µM. The procedure, abridged: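 Steps: enzyme-substrate mix dispensed; test compounds and furafylline control pinned in; 10 min room temperature; NADPH regeneration solution added, 1 h; reaction stopped with luciferin detection reagent; luminescence read after 20 min.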

In assay [4] the target is Voltage-gated inwardly rectifying potassium channel KCNH2 (Homo sapiens) (UniProt Q12809). In words: Human Ether-a-go-go-Related Gene (hERG) channel small molecule antagonists: fluorescence cell-based qHTS assay (AID 1671200).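 Also: hERG-expressing U2OS cells given a thallium stimulus after FluxOR II dye loading; series mostly up to about 77 µM; nearly all actives have a fitted effect of over 50% in size.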 The procedure, abridged:
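Read-out: thallium influx as a surrogate for potassium, tracked as fluorescence (480 nm ex/540 nm em) every second for 2 min after Stimulus Buffer addition in dye-loaded hERG-U2OS cells.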

In assay [5] the target is Cytochrome P450 3A4 (Homo sapiens) (UniProt P08684). In words: Cytochrome P450 Family 3 Subfamily A Member 4 (CYP3A4) small molecule antagonists: luciferase reporter qHTS assay (AID 1671201). Also: nearly all actives have a fitted effect of over 50% in size. Also: potency is read from the fitted curve at half-maximal effect. As to activity change, negative = inhibition: series mostly up to about 120 µM. A digest of the protocol: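 Luminescent readout (RLU) proportional to CYP3A4 activity, from luciferin generated off a proluciferin substrate. Enzyme–substrate mix plus compound 10 min at room temp, NADPH regeneration 1 h, detection reagent 20 min.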

The target of assay [6] is Cytochrome P450 2C9 (Homo sapiens) (UniProt P11712). In words: Cytochrome P450 Family 2 Subfamily C Member 9 (CYP2C9) small molecule antagonists: luciferase reporter qHTS assay (AID 1671198). Also: nearly all actives have a fitted effect of over 50% in size. Also: potency is read from the fitted curve at half-maximal effect. As to activity change, negative = inhibition: series mostly up to about 120 µM. A digest of the protocol:
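Enzyme-substrate mix preincubated with compound 10 min at room temperature; reaction started with NADPH regeneration solution, 1 h 37C. Luminescent luciferin product read after 20 min detection reagent.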

The structures appear in SMILES notation. Results filed as inconclusive are left out. Values without a mark were called inactive. Active and inactive are the calls of the source. Calls follow the shape of the dose curve; as a rule, active = well fitted curve in the direction sought with a large enough effect in the repeat runs; inconclusive = weak or mixed curves; inactive = no such curve, though single readings can be large; an effect the other way counts as inactive or inconclusive.
% is scaled to controls: 0 for no effect and ±100 for the full control effect.

Cytochrome P450 2C19 (Homo sapiens), sequence (P33261 whole entry, looked up): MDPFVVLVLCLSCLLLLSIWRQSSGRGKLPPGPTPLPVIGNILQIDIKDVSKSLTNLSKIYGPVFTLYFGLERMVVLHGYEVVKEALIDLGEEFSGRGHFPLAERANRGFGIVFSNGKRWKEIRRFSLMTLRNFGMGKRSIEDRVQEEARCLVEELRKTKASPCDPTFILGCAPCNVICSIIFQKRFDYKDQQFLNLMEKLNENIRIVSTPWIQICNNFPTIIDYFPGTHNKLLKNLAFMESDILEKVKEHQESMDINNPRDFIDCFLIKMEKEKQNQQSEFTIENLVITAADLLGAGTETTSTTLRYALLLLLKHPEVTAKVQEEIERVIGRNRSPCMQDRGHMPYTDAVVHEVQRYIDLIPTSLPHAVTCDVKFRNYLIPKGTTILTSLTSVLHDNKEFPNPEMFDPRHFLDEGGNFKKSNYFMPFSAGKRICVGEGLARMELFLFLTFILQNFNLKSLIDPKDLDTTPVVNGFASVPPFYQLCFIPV
Voltage-gated inwardly rectifying potassium channel KCNH2 (Homo sapiens), sequence (Q12809 whole entry, looked up): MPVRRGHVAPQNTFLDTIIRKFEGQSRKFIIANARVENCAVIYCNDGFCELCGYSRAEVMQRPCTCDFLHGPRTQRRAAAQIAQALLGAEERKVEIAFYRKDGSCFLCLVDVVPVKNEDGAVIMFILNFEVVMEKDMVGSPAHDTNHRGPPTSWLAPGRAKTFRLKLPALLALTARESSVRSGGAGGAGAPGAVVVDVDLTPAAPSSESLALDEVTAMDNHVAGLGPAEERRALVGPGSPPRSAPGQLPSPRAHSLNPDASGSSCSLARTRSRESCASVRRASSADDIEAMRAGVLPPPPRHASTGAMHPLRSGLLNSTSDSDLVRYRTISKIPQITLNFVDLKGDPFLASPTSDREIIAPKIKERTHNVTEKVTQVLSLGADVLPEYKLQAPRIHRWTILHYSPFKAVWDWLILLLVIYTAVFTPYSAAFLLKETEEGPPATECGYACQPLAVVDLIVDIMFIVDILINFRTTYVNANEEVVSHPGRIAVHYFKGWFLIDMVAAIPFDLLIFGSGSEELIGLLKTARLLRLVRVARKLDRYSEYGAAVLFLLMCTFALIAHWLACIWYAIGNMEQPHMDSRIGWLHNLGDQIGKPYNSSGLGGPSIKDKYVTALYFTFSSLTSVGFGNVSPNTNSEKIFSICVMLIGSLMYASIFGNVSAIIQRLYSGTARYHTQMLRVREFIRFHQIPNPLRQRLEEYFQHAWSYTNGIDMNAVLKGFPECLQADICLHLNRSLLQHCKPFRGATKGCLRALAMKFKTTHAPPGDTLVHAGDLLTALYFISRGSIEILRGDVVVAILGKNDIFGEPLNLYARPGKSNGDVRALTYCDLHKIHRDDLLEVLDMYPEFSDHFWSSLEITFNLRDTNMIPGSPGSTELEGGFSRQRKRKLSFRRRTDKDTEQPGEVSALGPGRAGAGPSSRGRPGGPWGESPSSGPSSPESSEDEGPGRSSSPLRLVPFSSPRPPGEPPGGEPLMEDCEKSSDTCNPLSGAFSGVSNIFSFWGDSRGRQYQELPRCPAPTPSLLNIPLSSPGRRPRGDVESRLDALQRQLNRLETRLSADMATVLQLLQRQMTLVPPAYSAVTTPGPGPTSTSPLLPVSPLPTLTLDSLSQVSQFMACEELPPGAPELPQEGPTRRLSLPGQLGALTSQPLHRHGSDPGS
Cytochrome P450 3A4 (Homo sapiens), sequence (P08684 whole entry, looked up): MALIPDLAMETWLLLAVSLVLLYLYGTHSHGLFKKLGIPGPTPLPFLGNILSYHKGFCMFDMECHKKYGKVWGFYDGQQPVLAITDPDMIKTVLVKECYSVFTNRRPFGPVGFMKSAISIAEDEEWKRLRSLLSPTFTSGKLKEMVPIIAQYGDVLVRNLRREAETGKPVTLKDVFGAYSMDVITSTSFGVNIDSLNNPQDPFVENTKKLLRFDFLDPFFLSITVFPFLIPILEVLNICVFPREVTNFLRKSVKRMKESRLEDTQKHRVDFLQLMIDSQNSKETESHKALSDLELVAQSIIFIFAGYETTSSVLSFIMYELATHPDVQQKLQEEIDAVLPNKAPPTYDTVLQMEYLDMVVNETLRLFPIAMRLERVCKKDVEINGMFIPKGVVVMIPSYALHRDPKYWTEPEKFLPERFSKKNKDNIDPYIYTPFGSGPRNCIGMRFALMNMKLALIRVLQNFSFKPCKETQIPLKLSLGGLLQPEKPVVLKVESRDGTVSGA
Cytochrome P450 2D6 (Homo sapiens), sequence (P10635 whole entry, looked up): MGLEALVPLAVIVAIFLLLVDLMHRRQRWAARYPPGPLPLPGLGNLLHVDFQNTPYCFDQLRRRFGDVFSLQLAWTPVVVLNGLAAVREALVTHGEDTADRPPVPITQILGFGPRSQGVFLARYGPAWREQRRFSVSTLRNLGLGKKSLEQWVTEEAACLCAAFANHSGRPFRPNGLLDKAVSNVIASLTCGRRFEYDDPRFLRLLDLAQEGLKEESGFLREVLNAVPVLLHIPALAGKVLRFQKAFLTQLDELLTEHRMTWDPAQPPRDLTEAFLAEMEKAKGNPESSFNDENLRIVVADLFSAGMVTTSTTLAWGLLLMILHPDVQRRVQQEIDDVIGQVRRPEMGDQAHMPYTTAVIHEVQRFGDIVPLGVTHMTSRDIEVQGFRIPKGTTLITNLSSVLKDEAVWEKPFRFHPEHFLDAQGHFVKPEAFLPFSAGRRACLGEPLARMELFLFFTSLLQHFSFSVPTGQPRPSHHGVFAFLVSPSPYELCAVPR
Cytochrome P450 2C9 (Homo sapiens), sequence (P11712 whole entry, looked up): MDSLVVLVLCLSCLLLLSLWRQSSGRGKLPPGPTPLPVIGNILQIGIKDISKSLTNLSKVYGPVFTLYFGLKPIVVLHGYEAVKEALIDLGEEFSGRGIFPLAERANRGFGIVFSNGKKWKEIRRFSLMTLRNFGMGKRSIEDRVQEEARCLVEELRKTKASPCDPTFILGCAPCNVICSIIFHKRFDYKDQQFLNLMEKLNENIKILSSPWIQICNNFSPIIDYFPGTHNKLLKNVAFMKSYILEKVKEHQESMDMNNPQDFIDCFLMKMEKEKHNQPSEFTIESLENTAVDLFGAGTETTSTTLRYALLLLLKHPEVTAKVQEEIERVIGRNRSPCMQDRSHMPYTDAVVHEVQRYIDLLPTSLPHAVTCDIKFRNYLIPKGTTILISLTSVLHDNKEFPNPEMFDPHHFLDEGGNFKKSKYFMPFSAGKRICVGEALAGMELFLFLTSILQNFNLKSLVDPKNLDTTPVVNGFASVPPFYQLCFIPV
Cytochrome P450 1A2 (Homo sapiens), sequence (P05177 whole entry, looked up): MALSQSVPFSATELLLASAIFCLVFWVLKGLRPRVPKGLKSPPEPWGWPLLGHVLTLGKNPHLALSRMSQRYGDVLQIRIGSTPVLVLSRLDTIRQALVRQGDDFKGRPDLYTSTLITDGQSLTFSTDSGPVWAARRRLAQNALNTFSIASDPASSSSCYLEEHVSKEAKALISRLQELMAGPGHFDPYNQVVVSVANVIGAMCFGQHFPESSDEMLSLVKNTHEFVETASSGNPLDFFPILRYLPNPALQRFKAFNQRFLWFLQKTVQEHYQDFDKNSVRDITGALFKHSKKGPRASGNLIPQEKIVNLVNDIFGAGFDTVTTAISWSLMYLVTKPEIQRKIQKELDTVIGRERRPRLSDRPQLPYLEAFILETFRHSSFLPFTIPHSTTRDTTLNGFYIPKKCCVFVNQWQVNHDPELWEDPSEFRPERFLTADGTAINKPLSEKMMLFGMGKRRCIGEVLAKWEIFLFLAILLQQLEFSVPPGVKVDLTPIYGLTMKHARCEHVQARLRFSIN

Turning to `CCCCCCCCCCCCCC(=O)OC`, the Potency entry in assay [1], in assay [2], in assay [3], in assay [4] and in assay [5] was “inactive” each time.
With `CC(C)C(=O)c1ccccc1`, the Potency result in assay [1], in assay [2], in assay [4] and in assay [5] was “inactive” throughout.
On to `CCOC(=O)CCc1ccccc1`, for which the Potency result in assay [1], in assay [6], in assay [4] and in assay [5] was “inactive” in each case.
Turning to `C=CCOCC(O)CCl` (centres undefined), the Potency entry in assay [1], in assay [4] and in assay [5] was “inactive” in each case.
For `C[C@H](CCC(=O)O)[C@H]1CC[C@H]2[C@@H]3[C@H](O)C[C@@H]4C[C@H](O)CC[C@]4(C)[C@H]3C[C@H](O)[C@]12C`, the Potency entry in assay [1], in assay [3], in assay [4] and in assay [5] was “inactive” in each case.
`CCOc1ccc(NC(=O)OC(C)C)cc1OCC`: the Potency in assay [2] was 71 µM (active); in assay [3], 5.03 µM (active). Further, the Potency result in assay [6], in assay [4] and in assay [5] was “inactive” throughout.
Regarding `CN=C(NC#N)NCCSCc1csc(N=C(N)N)n1`, in assay [4], the Potency entry was “inactive”.
On to `CCN(CCC#N)c1ccccc1`, for which the Potency is 8.94 µM (active) in assay [2] and 31.7 µM (active) in assay [3]. Besides, the Potency entry in assay [4] and in assay [5] was “inactive” each time.
Take `CCC(=O)OCCC(C)CCC=C(C)C` (centres undefined): the Potency was 20 µM (active) in assay [2], 25.2 µM (active) in assay [6], 39.9 µM (active) in assay [3] and 12.6 µM (active) in assay [5]. Further, in assay [4], the Potency entry is “inactive”.
For the molecule `CC(=O)N1CCN(c2ccc(O)cc2)CC1`, the Potency in assay [3] was 24.5 µM (active). Further, the Potency result in assay [4] and in assay [5] was “inactive” in each case.
Regarding `Cc1ncc([N+](=O)[O-])n1CC(O)CCl` (centres undefined), the Potency entry in assay [4] was “inactive”.
For the molecule `C=CCOC(=O)c1ccc(C(=O)OCC=C)c(C(=O)OCC=C)c1`, the Potency is 0.159 µM (active) in assay [2], 0.399 µM (active) in assay [6], 6.33 µM (active) in assay [3] and 1.78 µM (active) in assay [5]. For the same molecule, the Potency entry in assay [4] was “inactive”.
Regarding `Oc1ccccc1Cc1ccccc1O`, the Potency in assay [2] was 10 µM (active); in assay [6], 39.9 µM (active). The Potency result in assay [4] is “inactive”.
With `CCCO`, the Potency result in assay [6], in assay [3], in assay [4] and in assay [5] was “inactive” each time.
`C=CCOc1c(Br)cc(Br)cc1Br`: the values for the Potency in assay [2], in assay [6] and in assay [3] were 7.96 µM (active), 8.94 µM (active) and 2.83 µM (active), respectively. Further, the Potency entry in assay [4] was “inactive”.
On to `CCOC(=O)C(=O)c1csc(NC=O)n1`, for which the Potency entry in assay [2], in assay [4] and in assay [5] was “inactive” throughout. For the same molecule, in assay [3], the Potency is 19.5 µM (active).
In the case of `CC(=O)Nc1ccc(C)cc1`, the Potency result in assay [1], in assay [4] and in assay [5] was “inactive” each time. Also, the Potency in assay [3] is 39.6 µM (active).
As for `COc1ccc(NS(=O)(=O)c2ccc(N)cc2)nn1`, the Potency result in assay [4] was “inactive”.
On to `O=CO`, for which the activity change, negative = inhibition in assay [4] was -0.636% [at 6.97 µM].
For the molecule `O=C(COCCOCCOCC(=O)Nc1c(I)cc(I)c(C(=O)O)c1I)Nc1c(I)cc(I)c(C(=O)O)c1I`, the Potency in assay [2] is 34.7 µM (active). For the same molecule, the Potency entry in assay [6], in assay [3], in assay [4] and in assay [5] was “inactive” in each case.
In the case of `C=COCCOCCOC=C`, the Potency result in assay [2], in assay [6], in assay [4] and in assay [5] was “inactive” each time.
`CN(C1CCCCC1)S(=O)(=O)c1ccccc1N`: the Potency in assay [2] was 3.17 µM (active); in assay [6], 6.33 µM (active). For the same molecule, in assay [4], the Potency result was “inactive”.
For the molecule `COC(OC)C(C)c1ccccc1` (centres undefined), the Potency entry in assay [1], in assay [4] and in assay [5] was “inactive” in each case.
As for `c1ccc(CNc2ncnc3nc[nH]c23)cc1`, the Potency result in assay [4] is “inactive”.
Regarding `O=C(O)c1ccccc1C(=O)OCc1ccccc1`, the Potency entry in assay [2], in assay [3], in assay [4] and in assay [5] was “inactive” each time.
Regarding `CCN(CC)C(=O)C1CN2CCc3cc(OC)c(OC)cc3C2CC1OC(C)=O` (centres undefined), the Potency result in assay [2], in assay [6], in assay [3] and in assay [4] was “inactive” in each case.
Turning to `Cc1nc([N+](=O)[O-])cn1-c1ccc([N+](=O)[O-])cc1`, the Potency entry in assay [2], in assay [6], in assay [3], in assay [4] and in assay [5] was “inactive” in each case.
As to `CN[C@@H]1[C@@H](O)[C@@H](O[C@@H]2[C@H](O)[C@H](O[C@H]3OC(CN)=CC[C@H]3N)[C@@H](N)C[C@H]2N)OCC1(C)O` (some centres undefined), the Potency entry in assay [4] was “inactive”.
`CCOC(=O)CC#N`: the Potency in assay [2] is 39.5 µM (active). Further, the Potency result in assay [4] and in assay [5] was “inactive” throughout.
Take `Cc1nc2ccccc2c(=O)o1`: the Potency result in assay [4] and in assay [5] was “inactive” in each case.
`NS(=O)(=O)c1ccccc1OC(F)(F)F`: the Potency result in assay [1], in assay [6], in assay [4] and in assay [5] was “inactive” throughout.
On to `CCS(=O)(=O)CCn1c([N+](=O)[O-])cnc1C`, for which the Potency result in assay [4] is “inactive”.
As for `CCCCCCCCCOCC1CO1` (centres undefined), the Potency was 52.2 µM (active) in assay [2] and 82.8 µM (active) in assay [6]. Besides, in assay [4], the Potency entry is “inactive”.
As to `CCCCCCCCOC(C)=O`, the Potency result in assay [1], in assay [3], in assay [4] and in assay [5] was “inactive” in each case.
As for `CCCCC(CC)CNC(=O)CC(C)OC(=O)CCC(=O)O` (centres undefined), in assay [1], the Potency is 17.4 µM (active). Moreover, the Potency result in assay [3] and in assay [4] was “inactive” in each case.
`C1CCN2C[C@@H]3C[C@@H](CN4CCCC[C@@H]34)[C@H]2C1`: the Potency result in assay [4] was “inactive”.
In the case of `O=S(=O)(O)c1cc(O)ccc1O`, the Potency entry in assay [4] is “inactive”.
Turning to `CC1CCC(C(C)(C)S)C(=O)C1` (centres undefined), the figures for the Potency in assay [2] and in assay [6] were 79.6 µM (active) and 39.9 µM (active), respectively. Further, the Potency result in assay [3] and in assay [4] was “inactive” in each case.
As for `CC(C)COC(=O)/C=C/c1ccccc1`, the Potency result in assay [1] and in assay [5] was “inactive” each time. Besides, the Potency in assay [3] is 28.3 µM (active).
As for `CCN(Cc1cccc(S(=O)(=O)O)c1)c1ccccc1`, the Potency in assay [6] is 17.8 µM (active). The Potency result in assay [3], in assay [4] and in assay [5] was “inactive” throughout.
As to `CCCCCCCCCCCCCCCC(=O)NCCO`, in assay [4], the Potency result was “inactive”.

For the origin of these results see PubChem BioAssay (Tox21).
